{
  "source": "PubChem BioAssay AID652014",
  "about": "(National Center for Advancing Translational Sciences (NCATS), 2013)",
  "note": "“And” between values parts separate entries of the source, which are not always exact repeats. Equal values may be shown once. The source made the active and inactive calls.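 Rule for the calls: active = relative GCLC transcription at 1 µM of at least 250%; inconclusive = relative GCLC transcription at 1 µM between 200% and 250%; inactive = relative GCLC transcription at 1 µM under 200%.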",
  "data": [
    {"experiment": "qHTS of Nrf2 Activators: Hit Validation in GCLC Induction Assay", "settings": "Hepa1c1c7 cells, GCLC mRNA qPCR, 24 h; at 1 µM; stronger effect = higher value", "text": "Many diseases have some form of oxidative stress injury and ties to inflammation, causing a host of problems for the patient. The antioxidant response element (ARE) plays an important role in alleviating the harmful effects of oxidative stress. The antioxidant response element (ARE) is a transcriptional regulatory element involved in the activation of genes coding for a number of antioxidant proteins and detoxifying enzymes. These enzymes work in concert to protect tissues from oxidative insults and chemical toxicities in human hepatocytes and immune cells. The protective effects of ARE activation are primarily triggered through Nrf2 (NF-E2-related factor) binding to and activating AREs. It is known that Nrf2 controls the production of over 250 antioxidant and detoxification proteins (Hu et al., 2006), thereby protecting tissues by increasing cellular antioxidant content and suppressing inflammatory signaling pathways. The transcription factor Nrf2 is a central link between oxidative chemicals, such as phenolic antioxidants and electrophilic compounds, and the activation of ARE. Nrf2 levels are constitutively low as a consequence of its interaction with Keap1, which targets its degradation (Zipper and Mulcahy, 2002). Electrophiles react with key cysteine residues in Keap1, releasing Nrf2 and allowing its translocation to the nucleus. Once within the nucleus, Nrf2 complexes with coactivators such as p300, and binds to the AREs to induce gene transcription of cytoprotective enzymes, resulting in the prevention of toxicity. Activation of Nrf2 protects tissues by increasing cellular antioxidant content and suppressing inflammatory signaling pathways. Identifying novel and potent Nrf2 activators by using the AREc32 cell line to detect ARE activation by small molecules will lead to the identification and development of probes to study protective pathways in multiple tissues. These specific probes are essential to study the ARE pathway, and eventually to determine whether this pathway does activate genes that could protect against a host of diseases, including cardiovascular diseases, obesity, diabetes, Alzheimer's, and Parkinson's disease. This project's aim is to identify novel and potent Nrf2 activators by using the AREc32 cell line to detect ARE activation by small molecules, which will lead to the identification and development of probes to study the ARE pathway. Compounds that were identified in the primary screen were tested in this secondary assay to assess whether a hit also activates Nrf2 transcription of the target gene GCLC. NIH Chemical Genomics Center [NCGC] NIH Molecular Libraries Probe Centers Network [MLPCN] MLPCN Grant: DK081461 Assay Submitter (PI): Curtis Klaassen, University of Kansas Medical Center\nHepac1c7 cells were seeded into 24-well plates at a density of 30,000 cells/well in 1 mL complete media per well and cultured overnight to allow attachment. Cells were treated the next day with compounds (1 uM)or positive control for 24 h. Total RNA samples were then isolated by using RNAzol B reagent (Tel-Test, Inc., Friendswood, TX) according to the manufacturer's protocol. Total RNAs were reverse-transcribed into cDNA by High Capacity cDNA Archive Kits (Applied Biosystems, Foster City, CA) and the resulting cDNA was used for real-time PCR analysis using SYBR(R) Green PCR Master Mix in a 7900HT Fast Real-Time PCR System.", "values": [
      {"smiles": "Cc1nc(NCc2ccco2)nc2c1C(=O)CC(C)C2", "note": "(stereo not given)", "relative GCLC transcription": "158% (inactive)"},
      {"smiles": "COC(=O)c1c(NC(=O)c2ccccc2)sc(C(N)=O)c1C", "relative GCLC transcription": "120% (inactive)"},
      {"smiles": "COc1ccccc1NC(=O)c1cc(Cl)nc2ccccc12", "relative GCLC transcription": "461%"},
      {"smiles": "O=C(Nc1ncnc2sc3c(c12)CCC3)c1ccco1", "relative GCLC transcription": "122% (inactive)"},
      {"smiles": "CS(=O)(=O)c1nc(S(=O)(=O)c2ccc(Cl)cc2)c(N2CCOCC2)s1", "relative GCLC transcription": "148% (inactive)"},
      {"smiles": "COc1ccc(NC(=O)c2cc(-c3cccs3)on2)c(OC)c1", "relative GCLC transcription": "157% (inactive)"},
      {"smiles": "COc1ccc(NC(=O)c2cc(-c3ccco3)on2)c(OC)c1", "relative GCLC transcription": "155% (inactive)"},
      {"smiles": "Clc1ccc2c(NCc3ccccn3)ncnc2c1", "relative GCLC transcription": "181% (inactive)"},
      {"smiles": "O=C(Nc1cccc2ncccc12)c1ccc(Cl)cc1", "relative GCLC transcription": "369%"},
      {"smiles": "O=C(Nc1ncnc2sc3c(c12)CCCCC3)c1ccco1", "relative GCLC transcription": "109% (inactive) and 134% (inactive)"}
    ]}
  ]
}
